# Test results published in PubChem BioAssay (NCATS).
# Records with an inconclusive call do not appear. Calls of active or inactive are those of the source. The call rests on the fitted dose curve; in most records, active means well fitted curve in the direction sought with a large enough effect; inconclusive means small, poorly fitted or top-dose-only effect, or another doubt; inactive means no such curve, though single readings can be large; an effect the other way counts as inactive or inconclusive.
# Target: Aldehyde dehydrogenase, mitochondrial (Homo sapiens) (UniProt P05091)
# Experiment: qHTS for Inhibitors of the Aldehyde Dehydrogenase Family (ALDH2) Primary screen (AID 2061308);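 further: plate controls were vehicle for no effect and reference inhibitor for full effect; nearly all actives have a fitted effect of over 55% in size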
# Conditions: ALDH2 enzyme inhibition qHTS, 1536-well; series mostly up to 56 µM; activity change, negative = inhibition: at the top concentration
row,Structure (SMILES),"activity change, negative = inhibition"
1,Cc1ccc(-c2cc(C(F)(F)F)nn2-c2ccc(S(N)(=O)=O)cc2)cc1,-6.3% (inactive)
2,CCN(CC)CCCC(C)Nc1ccnc2cc(Cl)ccc12 (stereo unspecified),0.897% [at 11.2 µM] (inactive)
3,CC(C)c1c(C(=O)Nc2ccccc2)c(-c2ccccc2)c(-c2ccc(F)cc2)n1CC[C@@H](O)C[C@@H](O)CC(=O)O,5.68% [at 16.9 µM] (inactive)
4,CC(=O)O[C@]1(C(C)=O)CC[C@H]2[C@@H]3C=C(Cl)C4=CC(=O)[C@@H]5C[C@@H]5[C@]4(C)[C@H]3CC[C@@]21C,3.12% (inactive)
5,Clc1ccc2c(c1)C(N1CCNCC1)=Nc1ccccc1O2,10.6% (inactive)

# Target: Retinaldehyde dehydrogenase 3 (Homo sapiens) (UniProt P47895)
# Experiment: qHTS for Inhibitors of the Aldehyde Dehydrogenase Family (ALDH1A3) Confirmatory screens (AID 2061311); further: nearly all actives have a fitted effect of over 60% in size; further: potency means the concentration at half of the fitted maximal effect; on activity change, negative = inhibition: on the % scale 0 is the no-effect control and ±100 the full control effect
# Conditions: ALDH inhibition qHTS; series mostly up to 46 µM; activity change, negative = inhibition: at the top concentration
Structure (SMILES),"activity change, negative = inhibition",Potency
O=C(O)/C=C/c1ccc(O)c(O)c1,-4.07% (inactive),
CC(C)(C)OC(=O)N1CCN(c2cnc(NCc3ccc(-c4ccc(C#N)cc4)o3)nc2)CC1,,15.8 µM (active)
CCC(NC(C)C)C(O)c1ccc(O)c(O)c1 (stereo unspecified),-6.8% (inactive),
O=C1CCc2cc(OCCCCc3nnnn3C3CCCCC3)ccc2N1,,0.631 µM (active)
CCN(CC)CCNC(=O)c1ccc(N)cc1,-1.6% (inactive),
CC(C)NCC(O)c1ccc(O)c(O)c1 (stereo unspecified),2.23% (inactive),
CC(C)(C)OC(=O)N1CCC(c2ccc(NCc3ccc(-c4ccc(C#N)cc4)o3)cc2)CC1,,3.16 µM (active)
Cc1ccc(S(=O)(=O)NC(=O)NN2CCCCCC2)cc1,-11.1% (inactive),
CC(C)(C)OC(=O)N1CCN(c2cnc(NCc3ccc(-c4ccc(C#N)cc4)o3)cn2)CC1,,11.3 µM (active)
O=C(O)CN(CCOCCOCCN(CC(=O)O)CC(=O)O)CC(=O)O,-4.3% (inactive),
CC(C)(C)OC(=O)N1CCN(c2ccc(NCc3ccc(-c4ccc(C#N)cc4)o3)cn2)CC1,,7.08 µM (active)

# Target: Retinaldehyde dehydrogenase 3 (Homo sapiens) (UniProt P47895)
# Experiment: qHTS for Inhibitors of the Aldehyde Dehydrogenase Family (ALDH1A3) Validation screen (AID 2061312); further: on the % scale 0 is the no-effect control and ±100 the full control effect; nearly all actives have a fitted effect of over 45% in size
# Conditions: ALDH1A3 enzyme inhibition qHTS validation, fluorescence; series mostly up to 84.7 µM; activity change, negative = inhibition: at the top concentration
Structure (SMILES),"activity change, negative = inhibition",Potency
CC(C)(Oc1ccc(CCNC(=O)c2ccc(Cl)cc2)cc1)C(=O)O,17.2% [at 42.4 µM] (inactive),
CC(=O)[C@H]1CC[C@H]2[C@@H]3CCC4=CC(=O)CC[C@]4(C)[C@H]3CC[C@]12C,25.5% [at 42.4 µM] (inactive),
CN1Cc2c(N)cccc2C(c2ccccc2)C1 (stereo unspecified),-16.2% [at 42.4 µM] (inactive),
CN=C(NC#N)NCCSCc1nc[nH]c1C,-2.23% [at 42.4 µM] (inactive),
Cc1ccc(-c2cc(C(F)(F)F)nn2-c2ccc(S(N)(=O)=O)cc2)cc1,27.2% [at 42.4 µM] (inactive),
CC(=O)[C@@]1(O)CC[C@H]2[C@@H]3CCC4=CC(=O)CC[C@]4(C)[C@H]3CC[C@@]21C,17.1% [at 42.4 µM] (inactive),
COc1ccc2c(c1)CCC1C2CC[C@@]2(C)C1CC[C@@H]2NCCCCCCN1C(=O)C=CC1=O (stereo partly specified),6.72% [at 42.4 µM] (inactive),
CC1=C(CC(=O)O)c2cc(F)ccc2/C1=C\c1ccc(S(C)(=O)=O)cc1,25.2% [at 42.4 µM] (inactive),
O=C1NCC2(CCN(CCc3ccccc3)CC2)O1,-22.3% [at 42.4 µM] (inactive),
OC(CCN1CCCCC1)(c1ccccc1)C1CCCCC1 (stereo unspecified),1.44% [at 42.4 µM] (inactive),
CN(C)S(=O)(=O)c1ccc2c(c1)/C(=C/c1cc3c([nH]1)CCCC3)C(=O)N2,35.1% [at 42.4 µM] (inactive),
NC(=O)N1c2ccccc2C=Cc2ccccc21,2.83% [at 42.4 µM] (inactive),
CC(C)NC[C@H](O)COc1cccc2ccccc12,8.81% [at 42.4 µM] (inactive),
CCN(CC)CCCC(C)Nc1ccnc2cc(Cl)ccc12 (stereo unspecified),9.16% [at 42.4 µM] (inactive),
CCN(CC)CCNC(=O)c1ccc(N)cc1,9.52% [at 42.4 µM] (inactive),
C[N+](C)(C)CCOP(=O)(O)OP(=O)([O-])OC[C@H]1O[C@@H](n2ccc(N)nc2=O)[C@H](O)[C@@H]1O,5.34% [at 42.4 µM] (inactive),
C=C[C@H]1CN2CC[C@@H]1C[C@@H]2[C@@H](O)c1ccnc2ccc(OC)cc12,1.26% [at 42.4 µM] (inactive),
Cc1cn([C@H]2C=C[C@@H](CO)O2)c(=O)[nH]c1=O,12.3% [at 42.4 µM] (inactive),
CC(C)NCC(O)c1ccc(O)c(O)c1 (stereo unspecified),-25.7% [at 42.4 µM] (inactive),
N[C@@H](Cc1c[nH]c2ccccc12)C(=O)O,-18.2% [at 42.4 µM] (inactive),
O=C1CC2(CCCC2)CC(=O)N1CCCCN1CCN(c2ncccn2)CC1,-21.5% [at 42.4 µM] (inactive),
CN(C)CC[C@@H](c1ccc(Br)cc1)c1ccccn1,7.37% [at 42.4 µM] (inactive),
CC(C)c1c(C(=O)Nc2ccccc2)c(-c2ccccc2)c(-c2ccc(F)cc2)n1CC[C@@H](O)C[C@@H](O)CC(=O)O,6.01% [at 42.4 µM] (inactive),
O=C1CCC(c2ccc(-n3ccnc3)cc2)=NN1,8.69% [at 42.4 µM] (inactive),
CC1=C(C(=O)O)N2C(=O)[C@@H](NC(=O)C(N)C3=CCC=CC3)[C@H]2SC1 (stereo partly specified),2.45% [at 42.4 µM] (inactive),
CC(=O)O[C@]1(C(C)=O)CC[C@H]2[C@@H]3C=C(Cl)C4=CC(=O)[C@@H]5C[C@@H]5[C@]4(C)[C@H]3CC[C@@]21C,,inactive
Clc1ccc2c(c1)C(N1CCNCC1)=Nc1ccccc1O2,,inactive
CC(C)OC(=O)C(C)(C)Oc1ccc(C(=O)c2ccc(Cl)cc2)cc1,37.5% [at 42.4 µM] (inactive),
CCC(=O)c1ccc2c(c1)N(CCCN(C)C)c1ccccc1S2,3.53% [at 42.4 µM] (inactive),

# Target: Retinal dehydrogenase 2 (Homo sapiens) (UniProt O94788)
# Experiment: qHTS for Inhibitors of the Aldehyde Dehydrogenase Family (ALDH1A2) Confirmation screens (AID 2061314); further: nearly all actives have a fitted effect of over 65% in size; further: potency means the concentration at half of the fitted maximal effect; on activity, negative = inhibition: on the % scale 0 is the no-effect control and ±100 the full control effect
# Conditions: ALDH1A2 enzyme inhibition qHTS confirmation; series mostly up to 45.9 µM; activity, negative = inhibition: at the top concentration
Structure (SMILES),"activity, negative = inhibition",Potency,outcome
O=C(O)/C=C/c1ccc(O)c(O)c1,1.06% (inactive),,
CC(C)(C)OC(=O)N1CCN(c2cnc(NCc3ccc(-c4ccc(C#N)cc4)o3)nc2)CC1,,8.96 µM (active),
CCC(NC(C)C)C(O)c1ccc(O)c(O)c1 (stereo unspecified),,,inactive
O=C1CCc2cc(OCCCCc3nnnn3C3CCCCC3)ccc2N1,,7.94 µM (active),
CCN(CC)CCNC(=O)c1ccc(N)cc1,1.21% (inactive),,
CN1Cc2sccc2C(c2ccc(O)c(O)c2)C1 (stereo unspecified),,,inactive
CC(C)NCC(O)c1ccc(O)c(O)c1 (stereo unspecified),,,inactive
CC(C)(C)OC(=O)N1CCC(c2ccc(NCc3ccc(-c4ccc(C#N)cc4)o3)cc2)CC1,,8.91 µM (active),
CC(C)(C)OC(=O)N1CCN(c2ccc(NCc3ccc(-c4ccc(C#N)cc4)o3)nc2)CC1,,25.1 µM (active),
CC(C)(C)OC(=O)N1CCN(c2cnc(NCc3ccc(-c4ccc(C#N)cc4)o3)cn2)CC1,,1.79 µM (active),
O=C(O)CN(CCOCCOCCN(CC(=O)O)CC(=O)O)CC(=O)O,-8.03% (inactive),,
